# In the OligoGym collection:
# Molecular target: RNPEPL1
# Test: pooled miR-30 sensor sort-seq; sequence = guide strand
# Details: shRNA
# Also: reference of the scale not given here.
row,Sequence,sensor-assay potency score (higher = more potent)
1,TGAACTTGTACTTCTCCACATA,-0.899
2,TTGTACTTCTCCACATAGGCTC,-0.15
3,TAGTACACGAAGCAGTAGCCCT,-0.845
4,TCTGTGTCTGCTTCAGCCTTGC,0.0808
5,TAGGTCTCGGTGGTGATACGGC,-0.874
6,TTCTGCGGTCCACAGCTGGAAA,-1.5
7,TTCTCGTAGGTGAACAGGTTCA,-0.738
8,TGGCAGGAAGACAATGTCGTAC,-1.01
9,TCAGGATAGTAGTCGTTGCGGA,-0.665
10,TACAAGAGACAGGCTGTCCTGT,0.345
11,TACTTCTCCACATAGGCTCGGA,-0.423
12,TAGGTGAACAGGTTCATCAGGT,0.726

# Molecular target: ROBO3
# Test: as above
# Details: shRNA
row,Sequence,sensor-assay potency score (higher = more potent)
1,TTTCCTTTGGTCTCGCACTGGA,-0.00997
2,TTCAGCTGCCGCACTCTCCCGT,-0.447
3,TTGGGCTTGCACCTTGATCTGG,-0.739
4,TTGTCTTGAACTGGAGGTCATC,-1.28
5,TTTATAAACAAGTCTCAGGTGG,-0.186
6,TGTAGGTCCAACATTGTCCAGC,-0.683
7,TTCATCTGGGTGGAGCACCCGC,-0.884
8,TAGCACAGTACTTTGCTGGCTT,0.438
9,TTCGTTGTAATATCTGTCGTCC,0.714
10,TTGTAATATCTGTCGTCCGGGT,-0.931
11,TCTTAGCACAGTACTTTGCTGG,-0.938
12,TTGGCCATTGTCTTGAACTGGA,-0.232

# Molecular target: ROCK2
# Test: as above
# Details: shRNA
row,Sequence,sensor-assay potency score (higher = more potent)
1,TTTCTAACTGTCTTAATGCTGA,-0.42
2,TAGATGTCCATGTTTATCCAAG,-1.07
3,TATTTTTATCTGCTAGTCGTGC,-0.412
4,TCTATTGTTAGATTCCAGCTGC,0.544
5,TAAAGCATTGGTTTCATCCAGT,0.0253
6,TTTTGCTGTATCTTCATTGAAG,-0.765
7,TAACTTGGCAGTCTCCAGCAGG,-1.05
8,TTTTCTGACATTTTTAGTGTGT,0.278
9,TTGAGAAATACTGTTCTGCTTC,0.537
10,TTTATCTGCTAGTCGTGCCTTT,0.209
11,TTCTGCTTCGAGCTGATCCTGG,-0.437

# Molecular target: ROPN1
# Test: as above
# Details: shRNA
row,Sequence,sensor-assay potency score (higher = more potent)
1,AACTGGAAGGTGCTGAACGGGA,-0.696
2,TCTGAAGTACAATCATCTCTGT,0.301
3,TTCTGAAGTACAATCATCTCTG,0.437
4,TGAAGTACAATCATCTCTGTAT,0.335
